# TGFb SMAD3 inh: inhibitors of TGF-b signaling | 410,000 tested, 1.2% active | Potency, µM (doses to about 46.1 µM), for inactives: top-dose activity, negative = inhibition, actives largely listed as inhibitors | HepG2 CAGA-GFP TGF-b/SMAD3 reporter, GFP fluorescence, 18 h; TGF-beta stimulated, 500 pg/mL final; note: potency is the fitted concentration of half-maximal effect; % is set by controls: 0 for no effect and ±100 for the full control effect; nearly all actives have a fitted effect of over 65% in size
#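 Inhibition was scored as loss of TGF-beta-induced (500 pg/mL final, 18 hours, 37 degrees C) GFP in HEPG2 cells carrying a CAGA-GFP reporter, in DMEM with 1% FBS. Well GFP was summed per cell; Activity was normalised to unstimulated and stimulated DMSO wells, then concentration-response fitting.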
# IL1B secr inh: inflammasome signaling inhibition, IL-1 beta readout | THP-1 LPS/ATP IL-1B secretion, AlphaLISA, 16 h; active compounds read low | activity change, % at 57.5 µM | 360,000 tested, 4.7% active; in the data active = activity change below about -50%; inconclusive = mostly about -30% to -49%; note: % is set by controls: 0 for no effect and ±100 for the full control effect
#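 Secreted IL-1B measured by AlphaLISA bead assay after 16 h compound exposure of THP-1 cells; compounds (final up to 57.5 uM) added 1 h before LPS (250 ng/mL) and ATP (1.25 mM) stimulation; lower signal means less secretion.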
# HepG2 viability: kills HepG2 cells in TGF-b inhibitor counter-screen; HepG2 CAGA-GFP viability, ATP luminescence, 18 h; Potency, µM (series often up to 46.1 µM), for the others: top-dose activity change, negative = cytotoxicity, usual class: cytotoxic; 410,000 tested, 0.76% active; note: potency is the fitted concentration of half-maximal effect
#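 HepG2 CAGA-GFP cells (1000/well, DMEM with 1% FBS) received compound, then TGF-beta at 500 pg/mL final, and were incubated 18 hours at 37 degrees C. Viability was read by CellTiter-Glo luminescence. Media-only wells were set as complete cell-killing and DMSO as no toxicity.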
# S-ASM inh: blocks human secretory acid sphingomyelinase. P17405. placental ASM, HMU-PC fluorogenic substrate, 60 min. Potency, µM (doses to about 57.5 µM), without a hit: at the highest dose activity change, negative = inhibition, hits mostly inhibitors. 340,000 tested, 0.006% active. AID 504937; note: potency is the fitted concentration of half-maximal effect
# Target sequence (P17405 47-631 limits assumed): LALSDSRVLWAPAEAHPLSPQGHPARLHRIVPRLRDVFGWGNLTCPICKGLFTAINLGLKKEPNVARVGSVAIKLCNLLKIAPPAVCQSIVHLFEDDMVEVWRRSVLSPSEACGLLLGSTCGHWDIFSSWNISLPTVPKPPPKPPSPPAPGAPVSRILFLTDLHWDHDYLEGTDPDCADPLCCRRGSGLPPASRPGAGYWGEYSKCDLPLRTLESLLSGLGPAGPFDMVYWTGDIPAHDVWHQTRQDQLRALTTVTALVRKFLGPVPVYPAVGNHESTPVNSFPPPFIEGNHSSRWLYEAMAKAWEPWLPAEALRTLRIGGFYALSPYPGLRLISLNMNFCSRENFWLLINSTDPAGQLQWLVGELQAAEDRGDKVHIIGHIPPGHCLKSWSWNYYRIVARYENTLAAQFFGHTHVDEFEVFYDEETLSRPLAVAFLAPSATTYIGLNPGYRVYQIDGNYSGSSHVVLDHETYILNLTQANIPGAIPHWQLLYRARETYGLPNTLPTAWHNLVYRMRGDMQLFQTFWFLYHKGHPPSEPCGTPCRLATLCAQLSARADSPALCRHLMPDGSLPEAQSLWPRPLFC
#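 Human placenta-derived ASM enzyme was preincubated with compound for 10 minutes at room temperature, then given fluorogenic substrate HMU-PC0 (9 uM final) for 60 minutes at 37 °C; a pH 10 stop preceded fluorescence reading at Ex 386/Em 447 nm.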
# TDP1 cell CPT: growth inhibition of DT40 Tdp1-/-;hTDP1 cells with camptothecin (screen for TDP1 inhibitors); AID 686979; Potency, µM (doses to about 46.2 µM), for the others: at the highest dose activity change, negative = growth inhibition, hits mostly inhibitors; 420,000 tested, 12% active; chicken DT40 Tdp1-/-;hTDP1 cells + 20 nM CPT, ATP luminescence, 48 h; note: potency is the fitted concentration of half-maximal effect; % is set by controls: 0 for no effect and ±100 for the full control effect; nearly all actives have a fitted effect of over 55% in size
#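 Cell growth measured by CellTiter-Glo luminescence after a minimum 48 h, 37 C compound exposure with 20 nM CPT in Tdp1-knockout DT40 cells stably expressing hTDP1, seeded 400/well; qHTS titration format.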
# DT40 TDP1 no CPT: qHTS for Inhibitors of human tyrosyl-DNA phosphodiesterase 1 (TDP1): qHTS in cells in absence of CPT. DT40 Tdp1-/- hTDP1 cells, no CPT, ATP luminescence, 48 h. Potency, µM (series often up to 46.2 µM), for the others: at the highest dose activity change, negative = growth inhibition, hits mostly inhibitors. 420,000 tested, 15% active. AID 686978, 2013; note: potency is the fitted concentration of half-maximal effect; % is set by controls: 0 for no effect and ±100 for the full control effect; nearly all actives have a fitted effect of over 55% in size
#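 Luminescent ATP content (CellTiter-Glo) served as the growth readout. Knockout chicken DT40 cells expressing human TDP1 were exposed to compounds without camptothecin for a minimum 48 hr at 37 °C.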
# The depositor's hits bear a star; i = inactive; ? = inconclusive; . = no result given; [ ] = remark or other dose. Sampled rows, rich in hits. Any-hit rate of the full collection: about 19%. Unless noted, calls come from the whole dose curve; as a rule, active = well fitted curve in the direction sought with a large enough effect; inconclusive = small, poorly fitted or top-dose-only effect, or another doubt; inactive = no such curve, though single readings can be large; an effect the other way counts as inactive or inconclusive.
SMILES,TGFb SMAD3 inh,IL1B secr inh,HepG2 viability,S-ASM inh,TDP1 cell CPT,DT40 TDP1 no CPT
COc1ccccc1CNCC(=O)Nc1cc(S(=O)(=O)N2CCOCC2)ccc1Cl,6%,4,7%,3%,?,16µM*
O=C(/C=C/c1cccc([N+](=O)[O-])c1)n1cnc2ccccc21,?,-68*,-20%,1%,2.6µM*,2.6µM*
C=CCOc1ccc(/C=N/NC(=O)CN2CCOCC2)cc1OCC,8%,8,3%,3%,-2%,?
CCOC(=O)c1c(CN2CCN(CCO)CC2)n(C)c2cc(Br)c(OC)cc12,36%,-12,-70%,-8%,?,?
COc1ccc(/C=N/n2c(N)nc(-c3ccccc3)c2-c2ccccc2)cc1,?,?,-20%,-24%,26µM*,16µM*
CC(=O)c1ccc(S(=O)(=O)Nc2ccccc2C(=O)NC2CC2)cc1,-1%,16,4%,2%,-11%,-6%
CCCNC(=O)CSc1nc2ccccc2c(=O)n1CCC,-3%,-3,-7%,0%,-1%,-1%
S=c1[nH]nc(-c2cc(-c3ccsc3)n[nH]2)n1-c1cccc2ccccc12,?,0,-1%,-17%,?,29µM*
O=c1c2c(nc3cc(-c4ccc(Br)cc4)[nH]n13)CCCC2,-6%,-61*,-28%,0%,?,?
Cc1ccc(CCNC(=O)c2nnc(CS(=O)(=O)c3ccccc3)o2)cc1,-4%,-8,-22%,-5%,-6%,?
Cc1cccc(C)c1NC(=O)C(CCc1ccccc1)N1CCN(C)CC1 (stereo not drawn),.,-14,.,.,-20%,-23%
O=C(CSc1nc2ccc(Nc3nc(N4CCCC4)nc(N4CCCC4)n3)cc2s1)NCc1ccco1,16%,0,-2%,-6%,5.8µM*,6.5µM*
C=Cc1ccc(Cn2c(C)c(C(=O)NCc3ccc4c(c3)OCO4)sc2=O)cc1,-21%,?,-23%,.,?,?
CCCCn1cnc2c(SCc3ccccc3Cl)nc(N)nc21,-5%,-87*,-32%,-11%,-4%,?
COc1ccc(C(=O)N/C(=C\c2cn(S(=O)(=O)N(C)C)c3ccccc23)C(=O)NCCCN2CCOCC2)cc1,-5%,10,-20%,-2%,-20%,-7%
Cc1cc(C)c(S(=O)(=O)Nc2ccccc2C(=O)N2CCOCC2)c(C)c1,5%,-8,0%,3%,-7%,-8%
Cc1ccc(C(NC(=O)C2CCN(Cc3ccc(Cl)c(Cl)c3)CC2)c2ccccn2)cc1 (stereo not drawn),-17%,.,1%,.,?,1.3µM*
Cc1c(C(=O)Nc2cccc(Cl)c2)oc2ccc(S(=O)(=O)N3CCCCCC3)cc12,15%,.,-1%,.,23µM*,?
CCC(C)n1c(C)cc(=O)n1C(C)CC (stereo not drawn),-12%,7,3%,3%,-11%,-11%
COc1ccc(Cl)cc1-c1cc(C(=O)NCc2ccccc2)[nH]n1,-34%,-11,-25%,.,16µM*,21µM*
C=CCNc1nc2ccccc2c(=O)[nH]1,11%,31,5%,1%,?,21µM*
Cc1cccc(-c2nc(N3CCN(c4ccc(F)cc4)CC3)c3ccccc3n2)c1,-3%,.,-3%,.,?,?
COc1cccc(/C=N/n2c(N)nc3ccccc32)c1OC,?,-68*,-31%,1%,-26%,-24%
CCN(c1ccccc1)S(=O)(=O)c1ccc(C(=O)NC2CCN(Cc3ccccc3)CC2)cc1,?,?,-33%,4%,8.2µM*,7.3µM*
COc1cc2oc(=O)c(CC(=O)N3CCCCC3)c(C)c2cc1Cl,0%,.,-2%,.,-1%,3%
SMILES,TGFb SMAD3 inh,IL1B secr inh,HepG2 viability,S-ASM inh,TDP1 cell CPT,DT40 TDP1 no CPT
Cc1ccc(SCC(=O)NCc2ccco2)cc1,-2%,6,4%,0%,-26%,-13%
Cc1ccc(NC(=O)C2CCCN(S(=O)(=O)c3c(C)noc3/C=C/N(C)C)C2)cc1F (stereo not drawn),-21%,-24,-23%,-3%,?,18µM*
C=C1CCC[C@]2(C)C[C@H]3OC(=O)C(CN[C@@H](C)c4ccccc4)[C@H]3CC12 (stereo partly drawn),8%,-87*,-11%,-2%,?,?
CS(=O)(=O)N1CCC[C@@]2(CCN(Cc3ccc(C#N)cc3)C2)C1,.,.,.,.,5%,-8%
O=C(NCCn1cc(SCC(=O)N2CCOCC2)c2ccccc21)c1c(F)cccc1F,-2%,0,-14%,3%,?,?
COc1cc(C=O)ccc1OC(=O)N1CCOCC1,0%,7,-3%,3%,-1%,15%
CCNC(=O)/C(C#N)=C/c1c(N2CCN(c3ccccc3)CC2)nc2ccccn2c1=O,3%,20,0%,i,?,?
O=C(COC(=O)/C=C/C(=O)N1CCN(c2ccccc2)CC1)NC(c1ccccc1)c1ccccc1,?,-54*,-23%,0%,?,?
Oc1ccc(/C=N/Nc2cc(N3CCOCC3)nc(N3CCOCC3)n2)cc1,27%,?,-44%,16%,16µM*,21µM*
O=C(COc1ccc(Cl)cc1Cl)NCc1ccco1,2%,-15,11%,0%,-19%,-7%
CN1C(=O)c2ccccc2N(C)C1c1cccc(O)c1 (stereo not drawn),9%,40,1%,126%,-17%,-8%
Cc1cccc(COC[C@H](Cc2ccccc2)N2CCN(C(=O)c3ccc(C(F)(F)F)cc3)CCC2=O)c1,.,-67*,.,.,?,18µM*
